PINK1 expr mod: modulators of PINK1 expression. 410,000 compounds, 0.2% hits. PINK1 immunofluorescence, high-content cytometry, 24 h. AID 624263. Potency, µM (doses to about 76.6 µM), hits mostly activators; active = well fitted activation curve with a large enough effect; inconclusive = small, poorly fitted or top-dose-only effect; cell line not stated here; also: nearly all actives have a fitted effect of over 65% in size
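Cells are seeded, rested 12 hours, then given compound at five concentrations or DMSO for 24 hours. After fixation, blocking and antibody staining, PINK1 amount and mitochondrial localization are scored; CCCP serves as control.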
ALOX12 inh: blocks human arachidonate 12S-lipoxygenase; 580,000 compounds, 1.1% hits; P18054; AID 1671190; Potency, µM (doses to about 108 µM), usual class: inhibitors; purified 12hLO, xylenol orange hydroperoxide absorbance
Target sequence (P18054 whole entry, looked up): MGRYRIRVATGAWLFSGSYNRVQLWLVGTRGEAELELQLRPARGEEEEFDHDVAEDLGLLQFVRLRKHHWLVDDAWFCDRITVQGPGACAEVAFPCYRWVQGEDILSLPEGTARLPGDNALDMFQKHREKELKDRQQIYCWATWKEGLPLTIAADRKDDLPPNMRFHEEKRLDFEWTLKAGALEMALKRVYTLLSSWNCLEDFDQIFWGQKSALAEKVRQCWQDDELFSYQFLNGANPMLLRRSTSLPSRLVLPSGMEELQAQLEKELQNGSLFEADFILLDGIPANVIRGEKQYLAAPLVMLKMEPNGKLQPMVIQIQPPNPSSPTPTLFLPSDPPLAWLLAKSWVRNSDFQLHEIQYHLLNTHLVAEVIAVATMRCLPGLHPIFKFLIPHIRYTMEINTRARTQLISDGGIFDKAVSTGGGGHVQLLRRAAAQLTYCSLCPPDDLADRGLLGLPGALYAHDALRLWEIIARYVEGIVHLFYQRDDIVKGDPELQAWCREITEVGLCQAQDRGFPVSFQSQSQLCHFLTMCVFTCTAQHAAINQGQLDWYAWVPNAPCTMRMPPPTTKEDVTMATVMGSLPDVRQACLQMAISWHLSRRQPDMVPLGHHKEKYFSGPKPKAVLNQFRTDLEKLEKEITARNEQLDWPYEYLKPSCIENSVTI
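Purified human 12hLO at 150 nM in 25 mM Hepes, 0.01% Triton X-100, pH 7.0, preincubated 15 min at room temperature with compound. Reaction started with 40 uM arachidonic acid, 30 min at room temperature. Hydroperoxide measured by Fe-xylenol orange, 573/405 nm absorbance ratio.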
KB-V1 cytotox: KB-V1 MDR subline cytotoxicity; KB-V1 MDR cells viability, CellTiter-Glo, 72 h; Potency, µM (doses to about 46.1 µM), hits mostly cytotoxic; 400,000 compounds, 3.4% hits; AID 1347076; also: nearly all actives have a fitted effect of over 60% in size
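qHTS viability screen in drug-selected KB-V1 MDR cells: 72 h compound treatment at 37 degrees C, ATP luminescence end point.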
SW480 rereplic: inducers of DNA re-replication in SW480 colon cancer cells; Potency, µM (doses to about 46.1 µM), hits mostly activators; 340,000 compounds, 1.8% hits; SW480 DNA re-replication, Hoechst DNA content imaging, 48 h; also: nearly all actives have a fitted effect of over 55% in size
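DNA re-replication was detected as more nuclei of elevated Hoechst intensity after 48 hr exposure to compound (23 nL pinned per well of 250 cells).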
KB-3-1 cytotox: KB-3-1 parental cell cytotoxicity; KB-3-1 viability, CellTiter-Glo ATP luminescence, 72 h; 400,000 compounds, 1.4% hits; Potency, µM (titrated, usually from 46.1 µM), most hits filed as cytotoxic; AID 1347075; also: nearly all actives have a fitted effect of over 60% in size
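KB-3-1 parental drug-naive adenocarcinoma cells in DMEM/10% FBS, incubated 72 h at 37 C with pin-transferred compounds across a concentration series. Viability by CellTiter-Glo luminescence; concentration-response curves fitted after normalization.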
MCF10A rereplic: induces DNA re-replication in MCF 10a normal breast cells | MCF 10A DNA re-replication, Hoechst nuclear intensity, 48 h | AID 624296 | 350,000 compounds, 2.9% hits | Potency, µM (top dose mostly 46.1 µM), usual class: activators; also: nearly all actives have a fitted effect of over 50% in size
A number is an active result; ! = not active in a repeat. Compounds with a hit are over-represented: about 5.8% of the library has one in this group of screens. Unless noted, calls follow the shape of the dose curve; as a rule, active = well fitted curve in the direction sought with a large enough effect; inconclusive = small, poorly fitted or top-dose-only effect, or another doubt; inactive = no such curve, though single readings can be large; an effect the other way counts as inactive or inconclusive.

Screening Cc1ccccc1C(=O)NCCCCc1ccccc1 returned PINK1 expr mod inactive, ALOX12 inh inactive, KB-V1 cytotox inactive, SW480 rereplic inactive, KB-3-1 cytotox inactive and MCF10A rereplic inactive.
CN1C(=O)N(CC(=O)N2CCN(S(=O)(=O)c3ccc(Cl)s3)CC2)C(=O)C12CCCCC2 was read as PINK1 expr mod inactive, ALOX12 inh inconclusive, KB-V1 cytotox 15µM, SW480 rereplic inactive, KB-3-1 cytotox inactive and MCF10A rereplic inactive.
For Cc1cc(SCC(=O)NC(N)=O)nc2ccccc12 the results were ALOX12 inh inactive.
`CC(=O)c1cccc(NC(=O)C(C)OC(=O)c2ccc(S(C)(=O)=O)c([N+](=O)[O-])c2)c1` (stereo unspecified) gave PINK1 expr mod inactive, KB-V1 cytotox inactive and KB-3-1 cytotox inconclusive.
For CCN(CC)C(=O)c1sc2nc(-c3ccc(OC)cc3)cn2c1C the results were PINK1 expr mod inactive, ALOX12 inh inactive, KB-V1 cytotox 3.7µM, SW480 rereplic inactive, KB-3-1 cytotox inactive and MCF10A rereplic inactive.
`CC1(C)CC(=O)c2cc(-c3nc(-c4ccc(F)cc4)cs3)c(=O)[nH]c2C1` gave PINK1 expr mod inactive, ALOX12 inh 50µM, KB-V1 cytotox inconclusive and KB-3-1 cytotox inactive.
CS/C(N)=N/N=C/c1cc(C)ccc1O was read as PINK1 expr mod inactive, ALOX12 inh inactive, KB-V1 cytotox inactive, SW480 rereplic 14.6µM, KB-3-1 cytotox inactive and MCF10A rereplic inactive.
For O=C(O)CC(CCc1ccccc1)OC1OC(CO)C(O)C(O)C1O (stereo unspecified) the results were PINK1 expr mod inactive, ALOX12 inh 44.7µM, KB-V1 cytotox inactive, SW480 rereplic inactive, KB-3-1 cytotox inactive and MCF10A rereplic inactive.
Cc1cc2cc(C=C(C#N)C#N)c(Cl)nc2cc1C was read as PINK1 expr mod inactive, ALOX12 inh inactive, KB-V1 cytotox inactive, SW480 rereplic inconclusive, KB-3-1 cytotox inactive and MCF10A rereplic 18µM.
`c1ccc(CCc2nn3c(Cn4nnc5ccccc54)nnc3s2)cc1` gave PINK1 expr mod inactive, ALOX12 inh inactive, KB-V1 cytotox inactive, SW480 rereplic inactive, KB-3-1 cytotox inactive and MCF10A rereplic inactive.
CCCn1nc(NC(=O)c2cccs2)c2cc3cc(OC)ccc3nc21 was read as PINK1 expr mod inactive, ALOX12 inh inactive, KB-V1 cytotox inconclusive, SW480 rereplic 14.6µM, KB-3-1 cytotox inactive and MCF10A rereplic inconclusive.
Screening c1cncc(-c2nn3c(Cn4nnc5ccccc54)nnc3s2)c1 returned PINK1 expr mod inactive, ALOX12 inh inconclusive, KB-V1 cytotox inconclusive, SW480 rereplic inactive, KB-3-1 cytotox inactive and MCF10A rereplic inactive.
For CCOC(=O)c1sc(Nc2ccccc2)nc1C the results were PINK1 expr mod inactive, ALOX12 inh inconclusive, KB-V1 cytotox inactive, SW480 rereplic inactive, KB-3-1 cytotox inactive and MCF10A rereplic inactive.
`COc1ccc(C(=O)Oc2cc(C)ccc2C)cc1I` gave ALOX12 inh inactive.
For Cc1nc(N2CCN(C(=O)c3ccoc3)CC2)cc(C(F)(F)F)n1 the results were ALOX12 inh inactive.
Screening C(COC1CC2CC1C1C2CC2OC21)OC1CC2CC1C1C2CC2OC21 (stereo unspecified) returned PINK1 expr mod inactive, ALOX12 inh inactive, KB-V1 cytotox 21µM, SW480 rereplic inactive, KB-3-1 cytotox inactive and MCF10A rereplic inconclusive.
Screening Cc1ccc(-c2nnn(CC(=O)N(CC(=O)NCc3ccccc3)c3cccc(C)c3C)n2)o1 returned PINK1 expr mod inactive, ALOX12 inh inactive, KB-V1 cytotox inactive, SW480 rereplic inactive, KB-3-1 cytotox inactive and MCF10A rereplic inactive.
CC(C)NC(=O)c1ccccc1CSc1nc2ccccc2o1 was read as ALOX12 inh inactive.
For COc1ccc2oc3cc(C)[n+]([O-])c(-c4ccc(Br)cc4)c3c2c1 the results were PINK1 expr mod inactive, ALOX12 inh inactive, KB-V1 cytotox 2.9µM, SW480 rereplic inactive, KB-3-1 cytotox inconclusive and MCF10A rereplic inconclusive.
For Cc1nn(Cc2ccc(Cl)c(Cl)c2)c(C)c1NC(=O)c1cc(-c2ccc3c(c2)OCO3)on1 the results were PINK1 expr mod inactive, ALOX12 inh inactive, KB-V1 cytotox inactive, SW480 rereplic 16.4µM, KB-3-1 cytotox inconclusive and MCF10A rereplic 5.8µM.

Screening results as filed in PubChem BioAssay.
